Bioassay records from PubChem.
An excerpt weighted towards active compounds, which were near 4% of everything screened.
Rv3671c inh: inhibitors of M. tuberculosis serine protease Rv3671c. P9WHR9. inhibition, % at 5.96 µM. 320,000 compounds, 0.048% hits; in the data active = inhibition above about 38%;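 note: extracellular domain of Rv3671c used as enzyme; 0% = enzyme with DMSO and 100% = no enzyme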
Target sequence (P9WHR9 whole entry, looked up, the tested form may be a part): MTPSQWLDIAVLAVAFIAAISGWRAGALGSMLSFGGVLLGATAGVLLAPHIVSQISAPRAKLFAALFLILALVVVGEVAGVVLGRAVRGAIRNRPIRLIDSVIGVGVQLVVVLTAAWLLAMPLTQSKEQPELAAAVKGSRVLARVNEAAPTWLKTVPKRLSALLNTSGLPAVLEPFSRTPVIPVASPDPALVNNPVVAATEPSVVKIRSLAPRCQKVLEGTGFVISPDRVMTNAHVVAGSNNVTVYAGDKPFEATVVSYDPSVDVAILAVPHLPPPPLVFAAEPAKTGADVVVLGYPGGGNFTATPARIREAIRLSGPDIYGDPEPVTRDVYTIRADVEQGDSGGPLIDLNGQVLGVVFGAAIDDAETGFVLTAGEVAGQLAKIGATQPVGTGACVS
FBA Mtb inh: inhibits M. tuberculosis FBA enzyme; 360,000 compounds, 2.3% hits; purified M. tuberculosis FBA, fluorescence read-out; P9WQA3; inhibition, % at 1 µM;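 note: 0% = vehicle and 100% = reference inhibitor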
GDH-TPI counter-1: inhibits GDH-TPI coupling enzymes, artifact for Mtb FBA screen; GDH-TPI coupled enzyme counterscreen, NADH absorbance; inhibition, % at 4.8 µM; 360,000 compounds, 1.2% hits; AID 588335; in the data active = inhibition above about 30%;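 note: 0% = DMSO wells and 100% = wells lacking the enzyme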
Mtb bLac sens: beta-lactam sensitization of Mtb H37Rv; M. tuberculosis H37Rv growth with meropenem, percent inhibition; inhibition, % at 25 µM; 330,000 compounds, 0.27% hits; AID 434955; call rule not given here;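 note: growth measured after seven days incubation then overnight dye step; 0% = bacteria only wells and 100% = bacteria with antibiotic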
UGM FP inh: blocks M. tuberculosis UGM enzyme | 320,000 compounds, 0.06% hits | P9WIQ1 | inhibition, % at 10 µM | AID 504406 | purified UGM, fluorescence polarization probe displacement; in the data active = inhibition above about 10%, passing the limit was not always enough
RecA splice inh: blocks M. tuberculosis RecA intein splicing; P9WHJ3; cell-free RecA intein splicing, fluorescence; inhibition, % (no concentration beside the values); 290,000 compounds, 0.75% hits; AID 2221; in the data active = inhibition above about 30%;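 note: 0% = vehicle wells and 100% = reference inhibitor control wells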
Mtb FBA inh conf: Mtb FBA inhibition, confirmed. shares compounds with FBA Mtb inh. purified M. tuberculosis FBA, fluorescence read-out. inhibition, % at 1 µM. 5,600 compounds, 78% hits. AID 651616;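 note: 0% = vehicle wells and 100% = reference inhibitor wells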
GDH-TPI counter-2: inhibits GDH-TPI coupling enzymes, flagging Mtb FBA hits; GDH-TPI coupled enzyme counterscreen, fluorescence; inhibition, % at 1 µM; shares compounds with FBA Mtb inh; 5,600 compounds, 81% hits; in the data active = inhibition above about 10%
Starred values were filed as active, the others as inactive; u = inconclusive; x = no result shown; + = active, no number. Cut-off read from the data, not from the text of the source, unless noted: active = inhibition above about 27%; inactive = the rest.

SMILES	Rv3671c inh	FBA Mtb inh	GDH-TPI counter-1	Mtb bLac sens	UGM FP inh	RecA splice inh	Mtb FBA inh conf	GDH-TPI counter-2
Cc1cccn2c(=O)c3cc(C#N)c(=O)n(Cc4cccnc4)c3nc12	x	111*	6	x	x	x	87*	71*
Cc1csc(=O)n1CC(=O)OCC(=O)NCc1ccc(Cl)cc1Cl	4	-2	-10	-3	-1	-2	x	x
Cc1cn(C2CCCCC2)c(=O)n(-c2ccccc2)c1=O	x	37*	1	x	x	x	+	177*
CCC(NS(=O)(=O)c1ccc(C)cc1)C(=O)N1CCOCCOCCOCCOCC1 (configuration not stated)	-9	-5	-1	5	0	4	x	x
CCOc1ccc2[nH]c3c(NCCOC)ncnc3c2c1	8	71*	-1	6	-3	0	64*	48*
COc1cccc2c1cc1c(=O)n(CC(=O)N3CCCC3)nc(C)n12	x	80*	-2	x	x	x	9	2
CC1(C(=O)NCc2ccncc2)Cc2c(-c3cccc(C(F)(F)F)c3)ccnc2O1 (configuration not stated)	x	1	4	x	x	x	x	x
CCc1ccccc1N(C(=O)c1snc(C(N)=O)c1N)C(C(=O)NCC1CCCO1)c1ccc(C)o1 (configuration not stated)	-7	49*	9	3	-1	2	10	-3
Cc1c(C)c2ccc(OCC(=O)NCc3ccccn3)cc2oc1=O	3	81*	2	-1	0	0	+	+
O=C(CN1CCCCC1)Nc1c2c(nc3ccccc13)N(c1ccccc1)CC2	0	80*	3	0	-1	-4	152*	125*
CNc1nccc(-c2ccc(F)cc2)c1C#N	5	32*	6	-5	-3	-2	145*	96*
CCC(C)NC(=O)[C@H]1N2C(=O)c3c(ccc(OC)c3OC)C2SC1(C)C (some centres not stated)	7	7	7	-2	1	1	x	x
C=C(Cl)COc1ccc2c(CCC)cc(=O)oc2c1	5	16	9	6	-1	3	x	x
Nc1ccc2nc(-c3ccc(Cl)cc3)[nH]c2c1	7	87*	19	1	-1	-21	168*	127*
O=c1c2ccccc2nc2n1CCN2Cc1ccc(Cl)cc1	-1	34*	10	6	-1	-3	192*	170*
COC(=O)C1(C)CCc2c(ccc3ccccc23)C1=O (configuration not stated)	x	35*	x	x	x	x	56*	47*
C[C@@H](NC(=O)[C@@H]1Cc2ccccc2CN1C(=O)OC(C)(C)C)C(=O)NCc1ccco1	-2	5	2	0	4	2	x	x
Cc1cccc(NC(=O)NNC(=O)c2ccc3ccccc3c2)c1	x	-4	-10	-6	-3	0	x	x
OC(c1ccc(CN2CCCCC2)cc1)c1ncc(-c2ccccc2)[nH]1 (configuration not stated)	x	2	1	x	x	x	x	x
CCC1CCCCN1C(=O)CSc1nc2ncccc2[nH]1 (configuration not stated)	1	2	5	u	-2	-1	x	x
CCCOc1ccc(CNC(=O)c2ccc3c(c2)N(CC)CCS3)cc1	17	75*	1	-6	3	-1	157*	99*
N#Cc1nc(-c2ccc(OCc3ccccc3)cc2)oc1NCc1cccnc1	1	7	8	78	2	6	x	x
O=C(O)C1CCN(C(=O)CSc2nnc(-c3ccccc3)o2)CC1	-1	28*	7	-4	3	x	71*	53*
CCOc1ccc(-c2nc(C#N)c(N3CCN(Cc4ccccc4)CC3)o2)cc1	10	11	3	37	3	4	x	x
CN1C(=O)N(CC(=O)Nc2sccc2C(N)=O)C(=O)C12CCCCC2	-2	0	5	-4	4	x	x	x
SMILES	Rv3671c inh	FBA Mtb inh	GDH-TPI counter-1	Mtb bLac sens	UGM FP inh	RecA splice inh	Mtb FBA inh conf	GDH-TPI counter-2
Cc1ccc(S(=O)(=O)N2CCC(C(=O)NNC(=O)c3ccccc3O)CC2)cc1C	14	30*	-4	-1	1	-3	+	+
Cc1cc(N)ccc1N1CCCC1	21	-2	-4	-6	-3	3	x	x
O=C(CSc1nnc(CNC(=O)c2ccco2)o1)Nc1ccccc1F	-1	2	5	1	-2	1	x	x
CC1(C(=O)NCc2cccs2)Cc2c(-c3ccc4c(c3)OCO4)ccnc2O1 (configuration not stated)	x	61*	-1	x	x	x	53*	32*
CCN1CC2(COC(=O)c3ccccc3N)CCC(OC)C34C5CC6C(OC)CC(O)(C5C6OC)C(O)(C(OC)C23)C14 (configuration not stated)	-3	36*	2	-4	-2	-1	-3	-6
CCOC(=O)c1nc2cc3n(c(CC(C)C)c-2c1C)CC(C)=C3C	-9	27*	6	3	1	-6	119*	88*
O=c1[nH]c2cc3c(cc2cc1C(c1nnnn1C1CCCC1)N1CCSCC1)OCCO3 (configuration not stated)	-2	31*	16	-9	-1	0	144*	91*
C=CCSc1nc(N)c(C(=O)Nc2ccccc2)cc1C#N	-12	-2	20	28	1	1	x	x
Cc1cc(-c2ccccc2)n2nc(C)c(C#N)c2n1	-1	27*	7	-6	-2	1	+	+
O=C(COc1ccc2ccc(=O)oc2c1)N1CCC(C(=O)O)(c2ccccc2)CC1	1	27*	1	-6	-4	20	+	+
CCOC(=O)C1C(c2ccc(C(=O)O)cc2)NC(=O)NC1(O)C(F)(F)F (configuration not stated)	3	1	5	3	0	0	x	x
Clc1ccccc1Nc1nnc(-c2ccncc2)s1	-7	2	17	-1	3	-1	x	x
C/C(=N\NC(=O)c1cc(-c2cccs2)nc2ccccc12)c1ccccn1	8	34*	18	77	1	-4	99*	92*
Cc1ccc(C(=O)NNC(=O)CCC(=O)NCc2ccccc2)cc1Br	x	0	2	2	2	-1	x	x
O=C(NCCCN1CCOCC1)c1ccc(Br)cc1Br	x	x	x	x	x	7	x	x
Cc1cc(OC(C)C(=O)NCc2ccncc2)c2c3c(c(=O)oc2c1)CCC3 (configuration not stated)	-4	64*	9	0	2	0	133*	93*
